Source: PubChem BioAssay AID589 (National Center for Advancing Translational Sciences (NCATS), 2007)
Out of some 59,000 compounds screened, about 6,200 (11%) were called active. Another 9% or so got no clear call; they are omitted. No stated cut-off is given here; in the data, active means max dye-equivalent concentration above about 10 nM; inconclusive means mostly about 1.1 nM to 9.6 nM; inactive means weaker than that. The list comes from a sample in which actives are over-represented; it also holds similar structures and randomly drawn compounds.

Experiment: qHTS Assay for Spectroscopic Profiling in 4-MU Spectral Region
Conditions: compound autofluorescence, 340/450 nm, 4-MU equivalents; hits give high values
In short: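 Intrinsic fluorescence at 340/450 nm (ex/em) was read after 15 min at room temperature in pH 8.0, 100 mM Tris. Each compound concentration expressed as 4-MU-equivalent concentration from a six-point 4-MU standard series on each plate.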

SMILES	max dye-equivalent concentration
CCOC(=O)N1CCC(NC(=O)Cc2cn(C)c3ccccc23)CC1	inactive
CCOc1ccccc1N(CC(=O)NC1CCCCC1)C(=O)CCCC(=O)Nc1ccccn1	inactive
CC1(C)Oc2ccc(C(=O)N3CCOCC3)cc2N(CC(=O)Nc2ccccc2)C1=O	inactive
O=C(c1csnn1)N1CCC[C@@]2(CCN(c3cccc(-c4ccccc4)c3)C2)C1	inactive
Cc1ccc(C(=O)NCC2CCCO2)o1 (centres undefined)	inactive
COc1ccc(Cl)cc1S(=O)(=O)Nc1cccc(C(=O)O)c1	inactive
Cc1ccccc1N1C(=O)C2ON(c3ccccc3)C(c3ccncc3)C2C1=O (centres undefined)	inactive
Cc1cc(C)c(C#N)c(SCS(=O)c2ccc(C(C)(C)C)cc2)n1 (centres undefined)	inactive
O=C(Nc1ccc2c(c1)OCCO2)C1CCCN(c2ncccn2)C1 (centres undefined)	inactive
COCCCNC(=O)CSc1nc2ccc(N3CCOCC3)cc2c(=O)n1CCc1ccccc1	54 nM (active)
COc1cccc(-c2cc3nc4c(c(N5CCC6(CC5)OCCO6)n3n2)CCCC4)c1	100 nM (active)
COc1ccc(C(=O)OCC(=O)c2ccc(C)c(S(=O)(=O)N3CCOCC3)c2)cc1OC	inactive
O=S(=O)(c1cccs1)N1CCN(Cc2ccccc2)CC1	inactive
O=C(C1=C(O)C(=O)N(Cc2ccccc2)C1c1cccnc1)c1ccco1 (centres undefined)	inactive
Nc1nc2n(n1)C(c1ccco1)CC(c1ccc(Cl)c(Cl)c1)N2 (centres undefined)	inactive
Fc1ccc2[nH]c3c(N4CCSCC4)ncnc3c2c1	47 nM (active)
Cc1ccccc1N1CCN(S(=O)(=O)C[C@@]23CC[C@H](C[C@H]2NC(=O)[C@@H](N)CCS(C)(=O)=O)C3(C)C)CC1	inactive
CC1(C)CC(=O)c2sc(N)nc2C1	inactive
CCNc1ncc2ncc(=O)n(CCc3ccccc3)c2n1	75 nM (active)
O=C(Nc1nn(Cc2ccccc2F)cc1Br)c1cccs1	inactive
Cc1ccnc(NC(=O)c2ccc(NC(=O)c3ccco3)cc2)c1	inactive
O/N=C1\CC2(Cc3nonc31)OCCO2	inactive
O=C(c1ccco1)N1CCN(C(=O)C2CC(c3ccc(Cl)c(Cl)c3)=NO2)CC1 (centres undefined)	inactive
CCOc1ccc2cc(C#N)c(SCC(=O)OC)nc2c1	37 nM (active)
O=C(/C=N/O)Nc1ccccc1	inactive
CCCC(=O)Nc1ccc2c(c1)nc1n2CCSC1	inactive

SMILES	max dye-equivalent concentration
CCOC(=O)Nc1ccc2c(c1)N(C(=O)CN1CCN3CCCC3C1)c1ccccc1CC2 (centres undefined)	inactive
COCCNc1nc(-n2nc(C)cc2C)nc2sc3c(c12)CCCC3	920 nM (active)
CCCC(=O)Nc1ccc(C(=O)NCCCn2ccnc2)cc1	inactive
Cc1nnc2sc(-c3ccco3)nn12	inactive
Cn1c2ccccc2c2c(C(=O)N3CCN(c4ccc(F)cc4)CC3)cn(C3CCCC3)c(=O)c21	16 nM (active)
COc1ccc(CSc2nc(N3CCOCC3)c3c(c2C#N)CC(C)(C)OC3)cc1	30 nM (active)
O=C(Nc1ccc(Cl)cc1)c1ccsn1	inactive
CCOC(=O)N1CCN(CC(=O)c2c(C)[nH]c3ccccc23)CC1	inactive
CCOC(=O)c1ccc(NC(=O)CSc2ncccn2)cc1	inactive
Cc1ccc(S(=O)(=O)c2c(N)n(C)c3nc4ccccc4nc23)cc1	2500 nM (active)
CCOC(=O)c1cc2n(c1N)-c1ccccc1C2=O	inactive
CC(C)(C)c1cc(CN2CCN(CCC#N)CC2)cc(C(C)(C)C)c1O	inactive
CCN1C(=O)C(C(=O)NC(C)c2ccccc2)C2CC1(C)Oc1ccccc12 (centres undefined)	inactive
CCc1ccc(NC(=O)CSc2nc3ccccc3c(=O)n2CCN2CCOCC2)cc1	inactive
O=C(O)Cc1ccc(NC(=O)c2cccs2)cc1	inactive
CCOC(=O)c1sc(NC(=O)c2cc(S(=O)(=O)N3CCOCC3)ccc2C)nc1C	inactive
Cc1cc(C)cc(NC(=O)C2CCN(c3nc(C)cc(C)n3)CC2)c1	inactive
O=C(O)C1CCN(S(=O)(=O)N2CCOCC2)CC1	inactive
Cc1ccc(-n2ncc3c(N4CCN(c5ccc(F)cc5)CC4)ncnc32)c(C)c1	inactive
COCCn1c(=O)c(-c2cccs2)nc2cnc(N3CCN(C)CC3)nc21	14 nM (active)
O=C(NCCCNC(=O)NC1CCCCC1)NC1CCCCC1	inactive
COc1ccc(-c2cc(C(F)(F)F)nc(SCCC(=O)NCc3ccco3)n2)cc1	inactive
COc1ccc(OC)c(N=Cc2c(O)[nH]c3ccccc23)c1	59 nM (active)
Cc1cc(C)nc(N2C(=O)CC(Cc3ccccc3)C2=O)n1 (centres undefined)	inactive
O=C(CCc1ccccc1)Nc1cccc(-c2nnc(-c3ccco3)o2)c1	inactive
CC(=O)OCc1cc(=O)n(C)c(=O)n1C	inactive

SMILES	max dye-equivalent concentration
CC(=O)c1cc(C#N)c(SCC(=O)C(C)(C)C)nc1C	inactive
O=C(CCc1ccccc1)Nc1ccc(NC(=O)C2CC2)nc1	inactive
Oc1c(Br)cc(CN(Cc2cc(Br)c(O)c(Br)c2)C2CCCCC2)cc1Br	inactive
O=C(CC1OC(=O)c2ccccc21)NC1CCCCC1 (centres undefined)	inactive
Cn1c(=O)n(C)c(=O)n(CC(=O)N2CCCCC2)c1=O	inactive
Cc1ccc(-c2noc(CCC(N)=O)n2)cc1	inactive
c1ccc(-c2nnc3n2NC(c2ccc4c(c2)OCO4)S3)cc1 (centres undefined)	inactive
COc1ccccc1Nc1ncnc2c1oc1ccccc12	73 nM (active)
CCCCNc1nc2ccccc2nc1NS(=O)(=O)c1cccs1	45 nM (active)
CCCC(=O)Nc1ccc(Cl)c(NC(=O)c2ccc(Br)o2)c1	inactive
Cc1cc(C)c2nc3c(c([C@H](O)[C@@H]4CCCCN4)c2c1)CC/C3=C/c1ccc(Cl)cc1	inactive
O=C(Oc1ccc2c(c1)CCC2)N1CCOCC1	inactive
O=C(NCCc1ccc2c(c1)OCCO2)c1cc2ccccc2o1	inactive
CNc1ncnc2ccc(-c3cccc(NS(C)(=O)=O)c3)cc12	inactive
COC(=O)c1ccc(Oc2nc(NC(C)C)nc(SC)n2)cc1	inactive
Cc1nc(SCC(=O)Nc2cc(C)on2)c2c3c(sc2n1)CCCC3	inactive
CCOc1nc(-c2ccc(OC)cc2)ccc1-c1noc(-c2cc(OC)c(OC)c(OC)c2)n1	57 nM (active)
OCCCNCc1ccccn1	inactive
COc1cc2nc(N3CCN(C(=O)[C@@H]4CCCO4)CC3)nc(N)c2cc1OC	890 nM (active)
COc1cccc(Cn2c(=O)c(CCc3ccccc3)nc3cnc(N(C)C)nc32)c1	22 nM (active)
O=C(c1ccc2c(c1)C(=O)N(c1ccc(Cl)cc1)C2=O)N1CCN(c2ccccn2)CC1	inactive
Cc1cc2c(=O)n(C)c(SCC(=O)c3cc4ccccc4o3)nc2s1	inactive
Cc1nc2ccc(NC(=O)N3CCC(c4ccccc4)C3)cc2nc1C (centres undefined)	550 nM (active)
N#Cc1c(N)sc2c1CCN(C(=O)OCc1ccccc1)C2	inactive
O=C(COc1ccc2c3c(c(=O)oc2c1)CCC3)NC1CCCCC1	64 nM (active)
CN1C(=O)C[C@H](c2ccccc2)C1=O	inactive

SMILES	max dye-equivalent concentration
COc1ccc(CC(=O)Nc2ccc(-c3nnc(-c4ccc(C)cc4)o3)cc2)cc1	inactive
CCC(CC)C(=O)Nc1cc(C(=O)OC)cc(C(=O)OC)c1	inactive
Cc1ccccc1-n1c(SCC(=O)NCc2cccs2)nnc1-c1ccncc1	inactive
COCCNc1ncnc2ccc(-c3cccnc3)cc12	inactive
C=C(C)Cn1c(SCC(=O)NCc2ccco2)nc2sc3c(c2c1=O)CCC3	inactive
O=C(NC1CCCCC1)n1c(=O)oc2cc(S(=O)(=O)N3CCCCC3)ccc21	inactive
Cc1cccc(OCc2nnc(SCn3nnc4ccccc4c3=O)o2)c1	inactive
C=CCNc1nnc(C)c2ccccc12	inactive
O=C(CSc1nnc(-c2cccnc2)n1Cc1ccco1)c1ccc(Cl)cc1	inactive
COc1cc(C2C3C(=O)N(c4ccccc4)C(=O)C3ON2c2ccccc2)ccc1O (centres undefined)	inactive
Cc1ccc(C(=O)CSc2nnc(Cn3nnc4ccccc43)n2C)cc1	inactive
Cn1c(=O)[nH]c(=O)c2c1nc(Br)n2CCCCSc1nc2ccccc2o1	inactive
Cc1cccc(Cn2c(N3CCN(c4ccccc4)CC3)nc3c2c(=O)n(C)c(=O)n3C)c1	inactive
CCCCNc1nc2c(c(=O)[nH]c(=O)n2C)n1CCOc1ccccc1	inactive
Cc1ccccc1NC(=O)c1ccccc1	inactive
O=C1NC(c2ccncc2)Nc2sc3c(c21)CCCC3 (centres undefined)	59 nM (active)
COc1ncc2nc(-c3ccc(Cl)cc3)c(=O)n(C)c2n1	27 nM (active)
CCc1ccc(CCC(=O)Nc2ccc(S(N)(=O)=O)cc2)o1	inactive
N=C(CC(=O)Nc1ccccn1)c1ccccc1	inactive
O=C(Nc1cccnc1)c1ccc2c(c1)OCO2	inactive
O=c1c(-c2ccc(F)cc2)nc2cnc(N3CCNCC3)nc2n1Cc1cccs1	15 nM (active)
Cc1cc(Cl)c(S(=O)(=O)NCC2CCCO2)cc1OCC(N)=O (centres undefined)	inactive
O=C(CN(Cc1ccccc1)C(=O)c1ccc2c(c1)OCCO2)NCc1ccc2c(c1)OCO2	inactive
CCOC(=O)c1cc2cc(C)ccc2[nH]1	inactive
CC(C)C(NC(=O)OCc1ccccc1)C(=O)OCC(=O)N1C(C)CCCC1C (centres undefined)	37 nM (active)
CCOC(=O)CN(C)Cc1c[nH]c2ccccc12	inactive
